Reference: PubChem BioAssay (Tox21)
Inconclusive results are not listed. Entries that show only a call come without a potency. Activity calls are given as the source filed them. Unless noted, the call rests on the fitted dose curve; in most records, active means well fitted curve in the direction sought with a large enough effect in the repeat runs; inconclusive means weak or mixed curves; inactive means no such curve, though single readings can be large; an effect the other way counts as inactive or inconclusive.

Legend:
[1] = qHTS assay to identify small molecule antagonists of the estrogen receptor alpha (ER-alpha) signaling pathway using the BG1 cell line in the presence of 0.1 nM 17-beta-estradiol - cell viability counter screen (AID 1259241); further: nearly all actives have a fitted effect of over 40% in size; further: potency means the concentration at half of the fitted maximal effect
Summary of the method: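 Measures cytotoxicity alongside the ER-alpha antagonist readout: VM7Luc4E2 cells, charcoal-stripped serum, 0.1 nM 17beta-estradiol final, 22 hr compound incubation at 37C, CellTiter-Fluor fluorescence.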

[2] = qHTS assay to identify small molecule antagonists of the androgen receptor (AR) signaling pathway using the MDA cell line in the presence of 0.5 nM R1881 - cell viability counter screen (AID 1259242); further: nearly all actives have a fitted effect of over 45% in size; further: potency means the concentration at half of the fitted maximal effect
Summary of the method: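 Viability of MDA-kb2 cells was multiplexed with the luciferase AR readout; after 16 hr with compounds and R1881 at 0.5 nM final, CellTiter-Fluor fluorescence was recorded.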

[3] = qHTS assay to identify small molecule HDAC inhibitors (AID 1259364); further: potency means the concentration at half of the fitted maximal effect;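 further: wild-type HCT-116 cells with endogenous class I/II HDAC activity; nearly all actives have a fitted effect of over 45% in size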
Summary of the method: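 Read-out: luminescence of HDAC-Glo I/II reagent, 30 min RT, reflecting class I/II deacetylase activity in whole HCT-116 cells pre-exposed 2 h to DMSO-dissolved compounds.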

[4] = qHTS assay to identify small molecule HDAC inhibitors - cell viability counter screen (AID 1259365); further: nearly all actives have a fitted effect of over 50% in size; further: potency means the concentration at half of the fitted maximal effect
Summary of the method: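 Following a 2hr exposure of overnight-plated wild-type HCT-116 cells to DMSO-delivered compounds, CellTiter-Glo was added and luminescence recorded after 30min at room temperature.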

[5] = qHTS assay to identify small molecule agonists of the sonic hedgehog signaling (Shh) pathway - cell viability counter screen (AID 1259366); further: nearly all actives have a fitted effect of over 50% in size; further: potency means the concentration at half of the fitted maximal effect
Summary of the method: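 After a 4hr attachment at 37C, NIH/3T3 cells bearing an integrated Gli1-driven luciferase reporter were dosed with compounds. Treatment lasted 24hr, with the final hour including CellTiter-Fluor for a fluorescence viability measurement.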

[6] = qHTS assay to identify small molecule antagonists of the sonic hedgehog signaling (Shh) pathway - cell viability counter screen (AID 1259367); further: nearly all actives have a fitted effect of over 55% in size; further: potency means the concentration at half of the fitted maximal effect
Summary of the method: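 NIH/3T3-derived Gli1-Luc reporter cells (2,000 per well) rested 4 hr at 37 C, then received DMSO compounds plus conditioned medium. After 23 hr of treatment, CellTiter-Fluor was added for 1 hr at 37C and fluorescence read.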

[7] = qHTS assay to identify small molecule agonists of the sonic hedgehog signaling (Shh) pathway (AID 1259368; calls by dose curve;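 further: NIH/3T3-derived 3T3Gli1-Luc cells carrying a stable Gli1-driven firefly luciferase reporter; series mostly up to about 92 µM; nearly all actives have a fitted effect of over 15% in size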)
Summary of the method: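 A Gli1 transcriptional response element controlled firefly luciferase in 3T3Gli1-Luc cells. Compounds and a positive control were added 4 hr after plating, and cells were incubated a further 24 hr at 37 C before luminescence detection.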

[8] = target: Androgen receptor (Homo sapiens) (UniProt P10275); assay: qHTS assay to identify small molecule antagonists of the androgen receptor (AR) signaling pathway using the MDA cell line in the presence of 0.5 nM R1881 (AID 1259243); further: nearly all actives have a fitted effect of over 50% in size; further: potency means the concentration at half of the fitted maximal effect
Summary of the method: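 Reporter cells cultured without CO2 receive test chemicals, then 0.5 nM R1881 final; after 16 hr at 37C, ONE-Glo is added and light output recorded.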

[9] = target: Estrogen receptor (Homo sapiens) (UniProt P03372); assay: qHTS assay to identify small molecule antagonists of the estrogen receptor alpha (ER-alpha) signaling pathway using the BG1 cell line in the presence of 0.1 nM 17-beta-estradiol (AID 1259244); further: nearly all actives have a fitted effect of over 50% in size; further: potency means the concentration at half of the fitted maximal effect
Summary of the method: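 Estradiol at 0.1 nM (final) stimulates the endogenous ER-alpha of VM7Luc4E2 cells carrying an ERE-driven luciferase; compounds are co-incubated 22 h at 37C and luciferase output quantified by luminescence.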

[10] = qHTS assay to identify small molecule phospholipidosis (PLD) inducers (AID 1259344; active means well fitted curve in the direction sought with a large enough effect; an effect the other way counts as inactive or inconclusive)
Summary of the method: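 HepG2 cells on collagen I, attached 4 h at 37 C, were co-treated with compound and LipidTOX Red dye for 24 h at 37 C, then fixed with paraformaldehyde plus Hoechst 33342 and imaged by high-content microscopy for phospholipid accumulation.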

Sequence of Estrogen receptor (Homo sapiens) (P03372 whole entry, looked up): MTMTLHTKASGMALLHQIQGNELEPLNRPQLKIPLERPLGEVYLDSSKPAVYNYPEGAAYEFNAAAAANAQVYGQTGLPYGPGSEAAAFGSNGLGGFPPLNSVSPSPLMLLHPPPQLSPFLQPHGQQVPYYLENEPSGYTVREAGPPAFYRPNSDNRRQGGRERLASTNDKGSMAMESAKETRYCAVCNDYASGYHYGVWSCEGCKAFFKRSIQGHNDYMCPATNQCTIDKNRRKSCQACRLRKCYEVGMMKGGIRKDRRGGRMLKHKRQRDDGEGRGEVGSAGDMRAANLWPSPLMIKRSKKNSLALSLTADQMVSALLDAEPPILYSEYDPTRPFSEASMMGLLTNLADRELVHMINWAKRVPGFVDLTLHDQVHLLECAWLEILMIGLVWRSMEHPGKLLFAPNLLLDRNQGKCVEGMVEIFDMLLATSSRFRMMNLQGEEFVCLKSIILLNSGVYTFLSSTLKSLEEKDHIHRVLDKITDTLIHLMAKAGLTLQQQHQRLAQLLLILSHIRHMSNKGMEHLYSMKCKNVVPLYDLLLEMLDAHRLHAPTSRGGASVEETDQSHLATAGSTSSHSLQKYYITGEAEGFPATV
Sequence of Androgen receptor (Homo sapiens) (P10275 whole entry, looked up): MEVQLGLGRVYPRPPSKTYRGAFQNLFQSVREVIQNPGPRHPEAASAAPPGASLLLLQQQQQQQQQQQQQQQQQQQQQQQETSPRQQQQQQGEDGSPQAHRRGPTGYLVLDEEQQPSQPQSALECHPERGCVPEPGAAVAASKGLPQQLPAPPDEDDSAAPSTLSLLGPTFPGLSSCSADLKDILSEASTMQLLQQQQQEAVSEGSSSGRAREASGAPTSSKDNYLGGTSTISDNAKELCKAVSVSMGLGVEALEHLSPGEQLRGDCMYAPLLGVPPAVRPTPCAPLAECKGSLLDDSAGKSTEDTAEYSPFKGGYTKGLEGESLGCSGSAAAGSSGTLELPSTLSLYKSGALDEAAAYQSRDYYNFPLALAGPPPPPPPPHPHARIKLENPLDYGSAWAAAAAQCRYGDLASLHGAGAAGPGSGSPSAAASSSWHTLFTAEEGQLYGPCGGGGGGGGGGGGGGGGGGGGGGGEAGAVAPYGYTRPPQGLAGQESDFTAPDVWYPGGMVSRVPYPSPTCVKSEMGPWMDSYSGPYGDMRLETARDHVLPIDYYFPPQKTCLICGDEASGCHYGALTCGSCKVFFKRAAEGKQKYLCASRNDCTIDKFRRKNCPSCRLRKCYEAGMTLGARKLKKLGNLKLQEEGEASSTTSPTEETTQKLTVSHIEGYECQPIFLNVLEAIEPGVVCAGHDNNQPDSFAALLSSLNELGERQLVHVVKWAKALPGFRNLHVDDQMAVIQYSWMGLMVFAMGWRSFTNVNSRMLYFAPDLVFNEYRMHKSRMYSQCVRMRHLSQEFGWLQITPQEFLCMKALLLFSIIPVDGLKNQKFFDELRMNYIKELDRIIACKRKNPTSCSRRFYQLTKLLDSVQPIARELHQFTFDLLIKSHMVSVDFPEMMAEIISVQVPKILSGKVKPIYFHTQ

| Compound | Potency [1] | Potency [2] | Potency [3] | Potency [4] | Potency [5] | Potency [6] | Potency [7] | Potency [8] | Potency [9] | outcome [10] |
| --- | --- | --- | --- | --- | --- | --- | --- | --- | --- | --- |
| CC/C(=N\OC/C=C/Cl)C1=C(O)CC(C2CCOCC2)CC1=O (stereo not drawn) | inactive | inactive | inactive | inactive | inactive | inactive | inactive |  |  |  |
| CCOP(O)OCC | inactive | inactive | inactive | inactive | inactive | inactive | inactive |  |  |  |
| CC(=O)C(C)(C)C | inactive | inactive | inactive | inactive | inactive | inactive | inactive |  |  |  |
| CCCCN=C=O | inactive | inactive | inactive | inactive | inactive |  | inactive |  |  |  |
| CCBr | inactive | inactive | inactive | inactive | inactive | inactive | inactive |  |  |  |
| N#C/C(N)=C(/N)C#N | inactive | inactive | inactive | inactive | inactive |  | inactive |  |  |  |
| Brc1ccc(Oc2ccccc2)cc1 | inactive | inactive | inactive | inactive | inactive | inactive | inactive |  |  |  |
| O=C(NCc1cccnc1)Nc1ccc([N+](=O)[O-])cc1 | inactive | inactive | inactive | inactive | inactive | inactive | inactive |  |  |  |
| Nc1nc(N)nc(N)n1 | inactive | inactive | inactive | inactive | inactive | inactive | inactive |  |  |  |
| O=Cc1ccc(Cl)cc1Cl | inactive | inactive | inactive | inactive | inactive | inactive | inactive |  |  |  |
| CC(C)(CCl)C(=O)Cl | inactive | inactive | inactive | inactive | inactive | 12.2 µM (active) | inactive |  |  |  |
| C=CC(=O)OCCCCO | inactive | inactive | inactive | inactive | 61.1 µM (active) |  | inactive |  |  |  |
| Cc1ccccc1CCl | inactive | inactive | inactive | inactive | inactive | inactive | inactive |  |  |  |
| CCOP(=O)(OCC)Oc1ccc([N+](=O)[O-])cc1 | inactive | inactive | inactive | inactive |  |  | inactive |  |  |  |
| O=C(Nc1ccccc1)Nc1ccnc(Cl)c1 |  |  | 4.33 µM (active) | inactive |  |  | inactive | 43.3 µM (active) | 24.3 µM (active) |  |
| O=C(Nc1ccccc1)Nc1cnns1 |  | inactive | 30.6 µM (active) | inactive | inactive |  | inactive |  |  |  |
| COC1=CC(=O)O[C@@H](CCc2ccccc2)C1 |  | inactive |  | inactive |  |  | inactive | 40.1 µM (active) |  |  |
| CCCCN(N=O)C(=N)N[N+](=O)[O-] | inactive | inactive | inactive | inactive | inactive |  | inactive |  |  |  |
| CO/C=C(/C(=O)OC)c1ccccc1COc1cccc(C(F)(F)F)n1 |  | 6.85 µM (active) | inactive | inactive | inactive |  | inactive |  | 2.17 µM (active) |  |
| c1cc2ccc3cccc4ccc(c1)c2c34 |  | inactive | inactive | inactive | inactive | inactive | inactive | 16.1 µM (active) | inactive | inactive |
| O=[N+]([O-])c1ccccc1CCl |  | inactive | inactive | inactive | inactive | inactive | inactive |  |  |  |
| N#Cc1cc(I)c(O)c(I)c1 |  |  | inactive | inactive |  |  | inactive | 54.5 µM (active) |  |  |
| NNC(=O)c1cccnc1 | inactive | inactive |  | inactive | inactive | inactive | inactive |  |  |  |
| CCCCC(O)(Cn1cncn1)c1ccc(Cl)cc1Cl (stereo not drawn) |  | inactive | inactive | inactive |  |  | inactive | 54.4 µM (active) |  |  |
| CCc1ccc(C(=O)NN(C(=O)c2cc(C)cc(C)c2)C(C)(C)C)cc1 |  | inactive | inactive | inactive | 2.17 µM (active) | 2.43 µM (active) | inactive |  |  |  |

| Compound | Potency [1] | Potency [2] | Potency [3] | Potency [4] | Potency [5] | Potency [6] | Potency [7] | Potency [8] | Potency [9] | outcome [10] |
| --- | --- | --- | --- | --- | --- | --- | --- | --- | --- | --- |
| CCOP(=S)(OCC)SCn1nnc2ccccc2c1=O |  | inactive | inactive | inactive | inactive | inactive | inactive |  | 48.6 µM (active) |  |
| CC1CC(CC2CCC(N)C(C)C2)CCC1N (stereo not drawn) |  |  | inactive | inactive |  |  | inactive | inactive | inactive |  |
| Clc1cc(C(Cl)(Cl)Cl)cnc1Cl | inactive |  | inactive | inactive | inactive | inactive | inactive |  | inactive |  |
| CCOc1ccc(C(C)(C)COCc2cccc(Oc3ccccc3)c2)cc1 | inactive | inactive | inactive | inactive |  | inactive | inactive |  |  |  |
| CN1[C@@H]2CC[C@H]1CC(OC(=O)c1cc(Cl)cc(Cl)c1)C2 (stereo partly drawn) | inactive | inactive | inactive | inactive |  |  | inactive |  |  |  |
| CCCCc1c(C)nc(NCC)nc1OS(=O)(=O)N(C)C | inactive | inactive | inactive | inactive | 30.6 µM (active) |  | inactive |  |  |  |
| Clc1ccc(C2(Cn3cncn3)CC(Br)CO2)c(Cl)c1 (stereo not drawn) |  | inactive | inactive | inactive |  |  | inactive |  | 68.2 µM (active) |  |
| CC(c1ccc(O)cc1)(c1ccc(O)cc1)c1ccc(O)cc1 |  | inactive | inactive | inactive | 61.1 µM (active) |  |  |  |  |  |
| CC(C)(C)c1cc([N+](=O)[O-])cc([N+](=O)[O-])c1O | 13.6 µM (active) | 12.2 µM (active) |  | inactive | 21.6 µM (active) | 24.3 µM (active) | inactive |  |  |  |
| C/C(=C\c1ccccc1)[N+](=O)[O-] | inactive |  | inactive | inactive | 15.4 µM (active) |  | inactive | 12.2 µM (active) | inactive |  |
| O=C(N[C@H](c1ccccc1)[C@@H]1CN2CCC1CC2)c1c(Cl)ccc(C(F)(F)F)c1Cl | inactive |  | inactive | inactive | 39.2 µM (active) | 43.9 µM (active) |  |  |  |  |
| Nc1ccc([N+](=O)[O-])cc1[N+](=O)[O-] |  | inactive | inactive | inactive |  | inactive |  |  | inactive |  |
| CO/N=C(/C(=O)OC)c1ccccc1COc1ccccc1C | inactive |  | inactive | inactive | inactive | inactive | inactive | 17.2 µM (active) |  |  |
| CCC(C)(NC(=O)c1cc(Cl)c(C)c(Cl)c1)C(=O)CCl (stereo not drawn) |  |  | inactive | inactive | 43.5 µM (active) | 21.8 µM (active) | inactive |  | inactive |  |
| IC(I)=C(I)I |  | 61.1 µM (active) | inactive | inactive | 7.7 µM (active) |  | inactive | 15.4 µM (active) | 27.3 µM (active) |  |
| CN1C[C@H](CNC(=O)OCc2ccccc2)C[C@@H]2c3cccc4c3c(cn4C)C[C@H]21 | inactive |  | inactive | inactive |  | inactive |  |  | inactive |  |
| O=C(O)CC(Cl)C(=O)O (stereo not drawn) |  | inactive | inactive | inactive | inactive | inactive |  |  |  |  |
| Nc1ccc(N=Nc2ccc(-c3ccc(N=Nc4c(S(=O)(=O)O)cc5cc(S(=O)(=O)O)c(N=Nc6ccccc6)c(O)c5c4N)cc3)cc2)c(N)c1 |  | inactive | 15.7 µM (active) | 17.6 µM (active) | 17.6 µM (active) | 19.7 µM (active) | inactive |  | inactive |  |
| NS(=O)(=O)C(F)(F)C(F)(F)C(F)(F)C(F)(F)C(F)(F)C(F)(F)C(F)(F)C(F)(F)F |  | inactive | inactive | inactive | inactive | inactive |  | inactive | inactive |  |
| C=CC[C@]1(O)CC[C@H]2[C@@H]3CCC4=CC(=O)CCC4=C3C=C[C@@]21C |  |  | inactive | inactive |  |  | inactive |  | 13.3 µM (active) |  |
| CS/C(C)=N/OC(=O)N(C)SN(C)C(=O)O/N=C(\C)SC | inactive |  | inactive | inactive | 54.5 µM (active) | inactive | inactive | inactive | inactive |  |
| Cc1ccc(-c2c(Cl)nc(C#N)n2S(=O)(=O)N(C)C)cc1 | inactive |  |  | inactive |  |  |  | 38.5 µM (active) | 43.2 µM (active) |  |
| COP(=S)(OC)Oc1ccc([N+](=O)[O-])cc1Cl |  |  |  | inactive |  |  | inactive | 6.86 µM (active) | inactive |  |
| ClCCCCBr | inactive | inactive | inactive | inactive |  | inactive | inactive |  |  |  |
